Shown are actives, neighbours in structure and some others; about 28% of the full set was active somewhere.
CYP2C19 inhib – blockers of cytochrome P450 2C19 activity – biochemical, luminescence, ADME assay, primary screen | P33261 | CYP2C19 Supersomes, luciferin-H EGE luminescence, 30 min | inhibition, % at 5 µM | 96,000 compounds, 21% hits | AID 778, 2007;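 active means CYP2C19 inhibition above a set limit at 5 µM in the primary screen, cut at about 50% in these data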;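 further: plate controls were negative control wells for no effect and 2.5 mM tranylcypromine positive control for full effect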
Target sequence (P33261 whole entry, looked up): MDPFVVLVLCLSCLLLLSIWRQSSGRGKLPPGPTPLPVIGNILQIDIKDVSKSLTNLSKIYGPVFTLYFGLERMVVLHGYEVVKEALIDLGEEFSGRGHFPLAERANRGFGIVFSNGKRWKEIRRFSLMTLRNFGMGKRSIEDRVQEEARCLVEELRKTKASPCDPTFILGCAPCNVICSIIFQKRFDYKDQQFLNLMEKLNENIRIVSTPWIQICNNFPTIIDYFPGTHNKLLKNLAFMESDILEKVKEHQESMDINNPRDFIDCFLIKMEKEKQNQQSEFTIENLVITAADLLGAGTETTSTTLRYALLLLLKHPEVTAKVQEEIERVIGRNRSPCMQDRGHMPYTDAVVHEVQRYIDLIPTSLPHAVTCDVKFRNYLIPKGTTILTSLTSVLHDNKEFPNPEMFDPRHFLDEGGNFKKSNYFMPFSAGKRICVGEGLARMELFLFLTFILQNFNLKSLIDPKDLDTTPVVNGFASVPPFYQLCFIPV
Pyk2 oligo antag – antagonists of Pyk2 self-association, primary screen, Q293 cells, FERM NanoBiT luminescence, HTS; hits give low values; z-score (the deposit names both 25 µM and 10 µM); 99,000 compounds, 0.83% hits; AID 1347419, 2020;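 active means Z-score of -3 or lower, scaled per plate to the spread of control and sample wells; inactive means z-score above -3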;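 further: negative z-score means lost luminescence so less FERM oligomerization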
CYP2C9 inh – blockers of cytochrome P450 2C9 activity – biochemical, luminescence, ADME assay, primary screen | P11712 | CYP2C9 Supersomes, luciferin-H conversion | inhibition, % at 5 µM | 96,000 compounds, 20% hits;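 active means blocking of liver enzyme CYP2C9 beyond about 50% at 5 µM, limit read from the data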
CYP2C19 activ – human CYP2C19 activators, primary screen, biochemical, luminescence; Cytochrome P450 2C19 (Homo sapiens), P33261; recombinant CYP2C19, luciferin-H EGE luminescence; hits give high values; 0 = fully inhibited enzyme, 1 = untreated enzyme; activation factor at 5 µM; 96,000 tested, under 10 active; AID 1025, 2008;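 active means activation factor of at least 2 at 5 µM in the primary screen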;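 further: 0 = wells with 2.5 mM tranylcypromine and 1 = vehicle-only wells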
CYP2C9 activ – human CYP2C9 activators, primary screen, biochemical, luminescence; recombinant CYP2C9, luciferin-H conversion; hits give high values; factor 1 = untreated enzyme, 0 = blocked; activation factor at 5 µM; 96,000 compounds, 1.4% hits; Cytochrome P450 2C9 (Homo sapiens), P11712;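 active means activation factor of 2 or more for CYP2C9 at a 5 µM dose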;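 further: 0 = sulfaphenazole-blocked wells and 1 = vehicle-only wells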
* marks the source's active call; other numbers are inactive results; / = no result given.

SMILES	CYP2C19 inhib	Pyk2 oligo antag	CYP2C9 inh	CYP2C19 activ	CYP2C9 activ
O=C(Oc1ccc2c(=O)c(Oc3ccc4ccccc4c3)coc2c1)c1ccco1	24.0	-2.38	-53.5	0.8	1.5
Fc1ccccc1N1CCN(C(c2ccccn2)c2nnnn2C2CCCCC2)CC1 (stereo not drawn)	79.8*	-1.65	77.3*	0.2	0.2
Cc1nn(C)c(C)c1S(=O)(=O)N(CC(=O)NCCCOC(C)C)c1ccc(C(C)C)cc1	46.0	0.28	27.7	0.5	0.7
CCCCCCN1C(=O)C(O)=C(C(C)=O)C1c1ccc(Cl)cc1 (stereo not drawn)	20.1	-0.39	75.3*	0.8	0.2
CC(C)C(=O)Nc1nnn(C)n1	-0.3	0.44	-1.1	1	1
COc1ccc2c(C)cc(=O)oc2c1C	30.1	-0.5	-125.9	0.7	2.3*
Cc1nc(CS(=O)(=O)c2ccc(Cl)cc2)cc(Sc2ccccc2Cl)n1	52.5*	-0.1	67.0*	0.5	0.3
N#Cc1cccc(NC(=O)CCn2ccnc2)c1	95.4*	0.23	87.0*	0	0.1
Cc1ccc2oc(=O)n(CCCOc3ccccc3)c2c1	94.1*	0.62	46.0	0.1	0.5
CCOC(=O)CNc1c(-c2ccc(F)cc2)nc2cnccn12	60.3*	-0.26	38.1	0.4	0.6
Cn1cccc1C(=O)c1ccc(Cl)cc1Cl	13.0	0.07	17.4	0.9	0.8
CCOC(=O)NC(=O)CSc1nc(C)cc(C)c1C#N	57.8*	0.74	-1.6	0.4	1
COc1ccc(N(CC(=O)NCc2ccccc2)S(=O)(=O)c2c(C)noc2C)cc1	91.4*	0.25	44.2	0.1	0.6
Cc1cc(C)c2c(CC(=O)Nc3nccs3)coc2c1	12.3	-0.68	19.8	0.9	0.8
COc1ccc(C/C(=N\O)c2ccc(OC)cc2)cc1	57.4*	-1.59	57.8*	0.4	0.4
COc1ccc(C(=O)CSc2nnc(C(CO)NC(=O)c3ccc(OC)cc3)n2C)cc1 (stereo not drawn)	43.8	2.14	71.4*	0.6	0.3
CN(C)C(CNC(=O)CCCc1c[nH]c2ccccc12)c1ccco1 (stereo not drawn)	29.3	0.14	-29.9	0.7	1.3
Cc1cc2ccccc2n1CCNC(=O)Cc1ccccc1	96.2*	/	81.4*	0	0.2
COc1ccc(OC)c(C2C(C(N)=O)=C(C)Nc3nc(CCCO)nn32)c1 (stereo not drawn)	-5.0	/	1.1	1.1	1
Cc1ccccc1CN1C(=O)Nc2ccccc2C(=O)N1C(C)(C)C	18.3	-1.51	0.6	0.8	1
Cc1ccc(C(=O)NNc2nc3ccccc3nc2C(F)(F)F)cc1	28.5	-0.7	2.1	0.7	1
O=C(NCc1ccc2c(c1)OCO2)c1ccc(=O)[nH]c1	-15.5	0.22	-0.6	1.2	1
CCCn1nc(C(=O)Nc2cccc(C(=O)OC)c2)c2ccccc2c1=O	63.3*	-1.52	78.8*	0.4	0.2
Cc1cc(C(=O)COC(=O)c2n[nH]c3ccccc23)c(C)n1C	42.9	0.39	-62.7	0.6	1.6
CCN(CCCNC(=O)C1CCN(S(=O)(=O)c2cnc[nH]2)CC1)c1cccc(C)c1	77.7*	-0.72	87.7*	0.2	0.1
SMILES	CYP2C19 inhib	Pyk2 oligo antag	CYP2C9 inh	CYP2C19 activ	CYP2C9 activ
Cc1ccc(S(=O)(=O)N2CCN(S(=O)(=O)c3ccc(C)cc3)C2c2ccccc2)cc1	79.0*	0.05	-42.0	0.2	1.4
CC(NC(=O)CSc1nnc(CC(=O)Nc2ccc(Cl)c(Cl)c2)n1C)c1ccccc1 (stereo not drawn)	36.0	-0.78	34.8	0.6	0.7
COc1ccccc1-c1cn[nH]c(=S)n1	3.6	1.02	2.2	1	1
COC(=O)c1sc(NC(=O)c2ccco2)nc1C	7.7	0.77	17.6	0.9	0.8
COCCNS(=O)(=O)c1ccc(OCC(=O)OC)c(Cl)c1	6.6	0.04	5.3	0.9	0.9
CC1CCN(C(=S)c2cn(Cc3ccccc3F)c3ccccc23)CC1	26.0	-1.52	28.1	0.7	0.7
COc1ccc(CN(CC2CCCO2)C(=O)CN2C(=O)COc3ccccc32)cc1OC (stereo not drawn)	/	-0.38	/	/	/
CCn1c(CSc2nnc(-c3ccoc3C)n2C)nc2cc(S(=O)(=O)N(C)C)ccc21	/	-0.07	/	/	/
COCCCNC(=O)c1ccc(Cn2c(=O)c3ccccc3n(Cc3ccc(C)cc3)c2=O)cc1	47.1	-0.79	54.0*	0.5	0.5
Cc1ccc2nc(N3CCN(C=O)CC3)nc(-c3ccccc3)c2c1	/	-1.27	/	/	/
CN(C)c1ccc(/C=C/c2cc[n+](C)cc2)cc1	0.3	-1.64	0.4	1	1
N#Cc1c(N)nc2c(c1-c1ccncc1)CCCCCC2	/	0.04	/	/	/
CCOC(=O)Cn1c(=O)c2c(nc(N3CCCCC3)n2Cc2ccccc2)n(C)c1=O	16.8	-1.09	31.2	0.8	0.7
Cc1ccc(C(=O)Nc2cc(C)c(OCC(=O)N3CCOCC3)c(C)c2)cc1	9.6	0.09	78.0*	0.9	0.2
CCCN1CNC(=S)N(c2cc(C)ccc2C)C1	/	0.09	/	/	/
Cc1cnc(C(=O)OCC(=O)NC(=O)NC(C)C)cn1	-7.3	0.25	2.1	1.1	1
Cc1ccc(C(=O)NCCc2csc(C)n2)cc1	13.0	/	53.2*	0.9	0.5
O=S(=O)(CC(CN1CCCC1)N1CCCC1)c1ccc2ccccc2c1 (stereo not drawn)	/	2.66	/	/	/
COc1ccc(CN2CCSCC2)cc1O	47.7	0.77	-3.9	0.5	1
O=C(Nc1ccccc1)Nc1ccccc1C(=O)NCc1ccccc1	17.8	-1.57	50.5*	0.8	0.5
Cc1ccc(OCC(=O)OCc2c(C)noc2C)cc1C	29.0	0.92	16.1	0.7	0.8
CCC(C)NC(=O)Cn1cc2c(n1)CCC(C)C2 (stereo not drawn)	14.6	/	4.5	0.9	1
CCOC(=O)CSc1nc2cc(C(=O)NCc3ccco3)ccc2c(=O)n1C1CCCCC1	19.8	-0.07	51.1*	0.8	0.5
COc1ccc(C(=O)C(OC(=O)c2ccccc2)c2ccccc2)cc1 (stereo not drawn)	59.0*	-1.28	70.5*	0.4	0.3
CCOC(=O)C(NC(=O)CC)C(O)c1cccc([N+](=O)[O-])c1 (stereo not drawn)	5.0	-0.3	-2.8	0.9	1
Cc1cc(C)nc(N(C#N)Cc2cccc3ccccc23)n1	59.4*	-2.21	-193.9	0.4	2.9*
O=C(Cc1cccs1)NCc1ccccc1F	70.6*	0.72	10.3	0.3	0.9
COc1cccc(OC)c1/C(O)=C(\C#N)c1nc2ccccc2[nH]1	58.5*	-0.52	23.9	0.4	0.8
COc1cccc(C(=O)SC2=NCCS2)c1	23.8	0.05	0.8	0.8	1
Cc1ccc(Oc2ccc(NC(=O)Cn3ccsc3=N)cc2)cc1	-34.6	0.31	-13.5	1.3	1.1
